Results on seven molecules are retold here after PubChem BioAssay (NCI).

Common to all, as to assay: NCI-60 one-dose screen, 48 h (100 = growth as untreated, 0 = no growth, -100 = all killed)
Holding throughout (settings): 10 µM unless noted

For experiment [1], the system named is SK-MEL-2 melanoma.
Experiment [2] deals with EKVX NSCLC.
Experiment [3] deals with SN12C renal.
In experiment [4] the test system is UO-31 renal.
Experiment [5] deals with TK-10 renal.
In experiment [6] the test system is ACHN renal.
Experiment [7] deals with CAKI-1 renal.
For experiment [8], the system named is A498 renal.
Experiment [9] has as its system CCRF-CEM leukemia.
Experiment [10] deals with MOLT-4 leukemia.
Experiment [11] deals with SR leukemia.
In experiment [12] the test system is RPMI-8226 leukemia.
Experiment [13] deals with OVCAR-8 ovarian.
Experiment [14] deals with OVCAR-5 ovarian.
The subject of experiment [15] is OVCAR-4 ovarian.
The subject of experiment [16] is SK-OV-3 ovarian.
Experiment [17] relates to IGROV1 ovarian.
Experiment [18] concerns OVCAR-3 ovarian.
Experiment [19] relates to HS 578T breast.
Experiment [20] has as its system NCI/ADR-RES ovarian.

SMILES strings stand for the structures. This is part of a sample that, as a whole, favours compounds with a hit. Of some 83,000 tested, about 20% had one in any assay.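 Negative percent growth values reflect cell death: -40 means 40% of the cells present at the start died, and -100 means all died.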 A number with no mark means an inactive call. Calls of active or inactive are those of the source. The calls were made as follows: active = growth percent below 10; inactive = the rest.

`O=C(COc1ccc(/C=C2\Oc3ccccc3C2=O)cc1)Nc1nccs1`: the growth is 93.6% in [1]; 84% in experiment [2]; 90.3% in [3]; -39.8% (active) in experiment [4]; 134% in experiment [5]; 107% in experiment [6]. Besides, the growth was 68.9% in experiment [7]; 116% in experiment [8]; 0% (active) in [9]; 42.3% in [10]; 0% (active) in experiment [11]; 40.4% in [12]. Also, the growth in experiment [13] is 41.8%; in experiment [14], 91.8%; in [15], 90.3%; in [16], 125%; in experiment [17], -13.3% (active); in experiment [18], 97.2%. For the same molecule, the growth in [19] is 107%; in experiment [20], 91.6%.
As for `O=C1C(c2c(O)[nH]c3ncccc23)=Nc2ccccc21`, the growth was 43.4% in experiment [1]; 30.6% in experiment [2]; 90.6% in experiment [3]; 46.2% in experiment [4]; 56.4% in experiment [5]; 51.5% in experiment [6]. The growth in experiment [7] is 53.7%; in experiment [8], 117%; in experiment [9], 88.4%; in [10], 85.4%; in experiment [11], 82.5%; in experiment [12], 75.4%. Moreover, the growth was 84.4% in experiment [13]; 77.7% in experiment [14]; 80.4% in experiment [15]; 69.6% in [16]; -40.9% (active) in experiment [17]; 75.8% in [18]. In addition, the growth in experiment [19] is 72.5%; in [20], 82.7%.
In the case of `COc1ccc(Cn2cc(C(=O)N=Nc3c(O)[nH]c4ccc(Br)cc34)nn2)cc1`, the growth in experiment [1] was 98.1%; in experiment [2], 106%; in [3] it was 102%; in experiment [4] it was 91.5%; in experiment [5], 97.6%; in experiment [6] it was 110%. The growth in experiment [7] is 97.7%; in experiment [8] it was 97.1%; in experiment [9], 92.5%; in experiment [10] it was 80.6%; in experiment [11] it was 77.5%; in experiment [12], 100%. Besides, the growth was 99.2% in experiment [13]; 106% in experiment [14]; 105% in experiment [15]; 108% in [16]; 105% in [17]; 112% in [18]. Further, the growth in [19] is 114%; in experiment [20], 103%.
Turning to `COC(=O)[C@@H](Cc1c[nH]c2ccccc12)NC[C@@H](O)CN1C(=O)/C(=C\c2cc(OC)c(OC)c(OC)c2)c2ccccc21`, the growth in experiment [1] is 58.1%; in experiment [2] it was 85.7%; in experiment [3], 73%; in [4] it was 58.3%; in experiment [5], 101%; in experiment [6], 75.5%. Also, the growth was 73.1% in experiment [7]; 69.5% in experiment [8]; 20.7% in experiment [9]; 1.92% (active) in [10]; 12.2% in experiment [11]; 6.06% (active) in experiment [12]. Moreover, the growth is 59.3% in [13]; 105% in experiment [14]; 63.1% in experiment [15]; 98.6% in experiment [16]; 78.9% in experiment [17]; 65.3% in experiment [18]. Besides, the growth in experiment [19] is 76%; in experiment [20] it was 78.6%.
`COc1ccc(N/N=C/c2ccc3c(c2)Sc2ccccc2N3C)cc1`: the growth in [1] is 98%; in [2], 65.9%; in [3], 79.3%; in experiment [4], 42.1%; in experiment [5], 114%; in experiment [6] it was 51.6%. For the same molecule, the growth in experiment [7] is 26.2%; in [8], 17.5%; in [9], 73.6%; in [10] it was 38.8%; in experiment [11], 42.2%; in experiment [12] it was 78.2%. Moreover, the growth in [13] was 65.9%; in experiment [14], 53.3%; in [15], 60.7%; in experiment [16], 87.4%; in experiment [17] it was 55.8%; in experiment [18], 77.7%. The growth was 95.1% in experiment [19] and 79.6% in [20].
For the molecule `Cc1csc(Nc2nc(-c3cccc(Cl)c3)nc(C(Cl)(Cl)Cl)n2)n1`, the growth in experiment [1] is 83.7%; in [2], 4.21% (active); in experiment [3], 84.1%; in experiment [4], 39.6%; in experiment [5], 3.91% (active); in experiment [6], -21.7% (active). For the same molecule, the growth was 4.29% (active) in experiment [7]; -18.6% (active) in experiment [8]; 95.5% in experiment [9]; 74% in [10]; 58.9% in [11]; 13.8% in [12]. Moreover, the growth is 58.6% in [13]; 46.8% in experiment [14]; 70.1% in experiment [15]; 70.8% in experiment [16]; 83.1% in experiment [17]; -18.4% (active) in experiment [18]. Besides, the growth in experiment [19] is 43.5%; in [20] it was 51.6%.
On to `COc1cc2c(cc1OC)CC[N+](CCC[N+](C)(C)C)=C2`, for which the growth in [1] is 88.9%; in experiment [2], 100%; in experiment [3], 98%; in experiment [4], 91.1%; in experiment [5] it was 80.5%; in experiment [6], 104%. Also, the growth was 96.3% in experiment [7]; 104% in experiment [8]; 97.9% in experiment [9]; 91.6% in experiment [10]; 89.8% in experiment [11]; 103% in [12]. Also, the growth in experiment [13] was 110%; in experiment [14], 91.5%; in experiment [15], 99%; in experiment [16] it was 92.9%; in [17], 99.6%; in [18], 108%. Besides, the growth in [19] was 111%; in experiment [20], 102%.
